# Hit rate of the full screen: of about 290,000 compounds, about 11,000 (3.8%) were called active. The sample as a whole holds a higher share of actives than the screen did. A number with no mark means an inactive call.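 How the source made its calls: active means mean replicate inhibition above about 79%, with every replicate also reaching it (limit read from the data); inconclusive means only one of the two criteria met; inactive means mean below limit and not every replicate reaching it.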
# Target: FAD-linked sulfhydryl oxidase ALR (Homo sapiens) (UniProt P55789)
# Test: inhibitors of human ALR sulfhydryl oxidase, primary screen, biochemical, H2O2 detection, HRP-luminol luminescence, single point (AID 485317)
# Details: purified ALR, DTT oxidation, active compounds read high, concentration not given here
# FAD-linked sulfhydryl oxidase ALR (Homo sapiens), sequence (P55789 whole entry, looked up): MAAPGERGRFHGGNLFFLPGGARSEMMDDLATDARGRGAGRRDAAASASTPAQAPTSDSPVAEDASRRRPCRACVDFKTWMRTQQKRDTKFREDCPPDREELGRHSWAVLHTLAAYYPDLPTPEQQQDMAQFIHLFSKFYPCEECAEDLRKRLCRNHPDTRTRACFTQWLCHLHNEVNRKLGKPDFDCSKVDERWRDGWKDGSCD
row,SMILES,inhibition
1,COC(=O)c1ccc(CSc2ccc(S(=O)(=O)N3CCCCC3)cn2)cc1,98.5% (active)
2,O=C(Nc1cccc(NC(=O)N2CCN(c3ccccc3)CC2)c1)N1CCN(c2ccccc2)CC1,-1.81%
3,CCN(CC(=O)Nc1c(F)cccc1F)C(=O)c1ccc(S(=O)(=O)N2CCCCC2)cc1,-1.01%
4,COc1ccc(CNc2nc(NCc3ccc(OC)cc3)c3ncn(C4CCCC4)c3n2)cc1,2.44%
5,O=C(OCC(=O)N1CCCCCC1)c1ccc(Br)c(S(=O)(=O)N2CCOCC2)c1,-8.29%
6,CN1CCN(C2Cc3ccc(Cl)cc3Sc3ccc(F)cc32)CC1 (stereo unspecified),4.93%
7,Cc1cccc(C)c1Nc1nnc(SCC(=O)Nc2sccc2C#N)s1,14.7%
8,COc1cccc(NC(=O)Cn2c3ccccc3c3nc4n(c(=O)c32)CCS4)c1,85.8% (active)
9,CC(C)C[C@H](NC(=O)N1CCn2c1nc1ccccc12)C(=O)NC1CC1,-10.7%
10,CC(C(=O)Nc1ccc(S(=O)(=O)N2CCCC2)cc1)N(C)Cc1ccc(F)cc1 (stereo unspecified),-1.06%
11,Cn1c(SCC(=O)Nc2nccs2)nnc1-c1cccnc1,2.9%
12,COc1ccc(-c2cc(C(F)(F)F)nc(SCCC(=O)NCc3ccco3)n2)cc1,96.7% (active)
13,CC(=O)Nc1ccc(S(=O)(=O)Nc2ccc(N3CCCCC3)cc2)cc1,99.4% (active)
14,O=C(NCCCN1CCOCC1)c1ccccc1NS(=O)(=O)c1ccc(F)cc1,-11.8%
15,Cc1ccc(C(=O)Nc2ccccc2-c2ccccc2)cc1S(=O)(=O)Nc1ccccc1,-2.08%
16,Cc1ccc(S(=O)(=O)N(C)c2ccc(OCC(=O)OCC(=O)N(CC#N)c3ccccc3)cc2)cc1,-18.6%

row,SMILES,inhibition
1,COC(=O)c1c(NC(=O)c2ccccc2F)sc2c1C(C(=O)OC)CC2 (stereo unspecified),1.9%
2,Cc1ccc(N=C2SCCCN2C(=O)c2cccc(N3C(=O)CCC3=O)c2)cc1Cl,-9.4%
3,O=C(CN1CCCC1)N1CCN(c2ccccc2)CC1,23.5%
4,Cc1ccc(-n2[nH]c(C)c(/C=N/N3C(=O)c4cccc5cccc(c45)C3=O)c2=O)cc1,-15.1%
5,CC(=O)Nc1ccc(C(=O)Nc2cccc(S(=O)(=O)NC3=NCCC3)c2)cc1,-4.84%
6,O=C(O)c1ccccc1NC(=O)c1ccccc1-c1ccccc1C(=O)O,-5.64%
7,Cc1cc(NC(=O)CSc2ncc(C(F)(F)F)cc2Cl)no1,-1.5%
8,Oc1ccccc1C1=NN(c2ccccc2)C(c2ccccc2)C1 (stereo unspecified),47.4%
9,CC(C(=O)NC1CCS(=O)(=O)C1)N1C(=O)/C(=C/c2ccc(Cl)cc2)SC1=S (stereo unspecified),98.5% (active)
10,N#Cc1c(-c2cccs2)nc(SCC(=O)c2ccc(Br)cc2)[nH]c1=O,98.5% (active)
11,O=S(=O)(c1ccccc1)N(CC(O)CN1CCCCC1)c1ccccc1 (stereo unspecified),-3.01%
12,Cc1csc(=NC(=O)c2ccccc2)n1CCO,99% (active)
13,COc1ccc(S(=O)(=O)N2CCCCC2)cc1NC(=O)COc1ccccc1,-4.75%
14,O=C(CNC(=O)c1ccccc1F)OCC(=O)c1c[nH]c2ccccc12,-4.95%
15,Cc1nccn1CC(=O)N/N=C/c1ccc(O)c(O)c1,99.4% (active)

# Reference: PubChem BioAssay AID485317 (Broad Institute, 2010)
